Measured values reported in the supplement of paper PMC10849652.
The full data set covers some 7,900 targets. This sample favours those with a hit. About 0.6% of all pairs of compound and target were hits.

compound: Cc1ncc(-c2ccnc(Nc3ccc(S(C)(=O)=O)cc3)n2)n1C(C)C; assay: log2 fold change, soluble protein after heating vs DMSO (PISA); higher = thermal stabilisation; K562 cells, 10 uM, 30 min; active = over 0.2 and 3.5 SD of the protein, either way, in both replicates (recomputed)
Method in brief: (§1)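 Aliquots of K562 cells (2×10^6 cells/mL) treated with 10 μM compound for 30 min were heated for 3 min over 48°C-58°C. After pooling and extraction in PBS with 0.5% NP-40 at 4°C, soluble protein from a 21,000xg, 90 min spin was quantified by TMTpro 16plex LC-MS/MS with channel sums equalised. Thermal stability is expressed against control samples, from duplicates, as a log2 fold change.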

Chain of UniProt P31943 (P31943 whole entry, looked up): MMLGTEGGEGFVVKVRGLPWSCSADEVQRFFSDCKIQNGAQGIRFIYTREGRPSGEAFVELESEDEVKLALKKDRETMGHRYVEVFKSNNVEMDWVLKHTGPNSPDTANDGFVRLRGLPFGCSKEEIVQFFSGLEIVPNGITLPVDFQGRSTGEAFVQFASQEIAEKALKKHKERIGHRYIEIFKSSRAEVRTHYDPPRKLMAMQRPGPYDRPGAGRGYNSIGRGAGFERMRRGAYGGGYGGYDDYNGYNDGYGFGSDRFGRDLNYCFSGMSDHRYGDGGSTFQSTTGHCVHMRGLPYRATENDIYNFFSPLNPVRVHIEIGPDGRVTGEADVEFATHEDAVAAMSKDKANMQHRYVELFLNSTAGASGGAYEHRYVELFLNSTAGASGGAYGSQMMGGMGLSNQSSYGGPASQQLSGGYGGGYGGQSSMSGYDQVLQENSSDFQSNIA
Chain of UniProt P55795 (P55795 whole entry, looked up): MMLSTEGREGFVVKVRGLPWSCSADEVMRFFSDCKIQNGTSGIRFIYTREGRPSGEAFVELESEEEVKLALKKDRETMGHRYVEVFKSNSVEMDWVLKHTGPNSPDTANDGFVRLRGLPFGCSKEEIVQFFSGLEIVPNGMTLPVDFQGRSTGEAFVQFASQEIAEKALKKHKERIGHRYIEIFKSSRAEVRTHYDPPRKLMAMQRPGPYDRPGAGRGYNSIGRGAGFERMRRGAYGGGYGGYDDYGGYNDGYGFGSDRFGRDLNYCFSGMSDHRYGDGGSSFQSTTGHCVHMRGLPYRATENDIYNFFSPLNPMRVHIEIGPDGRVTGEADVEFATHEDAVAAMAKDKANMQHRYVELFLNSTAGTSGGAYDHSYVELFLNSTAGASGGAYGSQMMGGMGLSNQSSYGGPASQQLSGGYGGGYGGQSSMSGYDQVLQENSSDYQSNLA
Chain of UniProt P60520 (P60520 whole entry, looked up): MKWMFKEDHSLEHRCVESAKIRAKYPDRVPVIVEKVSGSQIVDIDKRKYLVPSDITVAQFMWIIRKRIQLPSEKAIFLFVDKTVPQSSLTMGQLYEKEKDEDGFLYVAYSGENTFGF
Chain of UniProt Q02790 (Q02790 whole entry, looked up): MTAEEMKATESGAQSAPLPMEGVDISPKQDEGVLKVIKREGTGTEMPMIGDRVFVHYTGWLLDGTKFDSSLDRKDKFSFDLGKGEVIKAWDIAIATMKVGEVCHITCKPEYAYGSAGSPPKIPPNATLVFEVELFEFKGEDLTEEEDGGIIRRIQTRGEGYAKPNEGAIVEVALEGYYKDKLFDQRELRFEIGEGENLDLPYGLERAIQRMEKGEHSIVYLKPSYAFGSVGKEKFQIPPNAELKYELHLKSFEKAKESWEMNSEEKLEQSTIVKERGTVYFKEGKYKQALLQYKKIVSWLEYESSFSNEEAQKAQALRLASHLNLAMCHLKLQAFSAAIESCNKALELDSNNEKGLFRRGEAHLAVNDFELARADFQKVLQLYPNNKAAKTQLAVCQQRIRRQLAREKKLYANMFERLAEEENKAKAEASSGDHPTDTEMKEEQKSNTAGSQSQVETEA
Chain of UniProt Q06546 (Q06546 whole entry, looked up): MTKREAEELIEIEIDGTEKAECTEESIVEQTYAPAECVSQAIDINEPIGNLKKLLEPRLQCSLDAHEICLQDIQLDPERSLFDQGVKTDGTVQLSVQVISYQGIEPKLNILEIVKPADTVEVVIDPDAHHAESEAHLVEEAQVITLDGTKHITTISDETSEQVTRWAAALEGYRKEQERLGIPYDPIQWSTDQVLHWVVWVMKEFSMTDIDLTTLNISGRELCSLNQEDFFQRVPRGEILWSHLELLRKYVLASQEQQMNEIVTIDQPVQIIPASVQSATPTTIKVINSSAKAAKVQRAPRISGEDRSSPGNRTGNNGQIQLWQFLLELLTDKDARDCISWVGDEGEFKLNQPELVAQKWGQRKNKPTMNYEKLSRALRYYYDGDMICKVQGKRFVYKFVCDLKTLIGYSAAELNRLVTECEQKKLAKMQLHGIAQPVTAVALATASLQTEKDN
Chain of UniProt Q969S8 (Q969S8 whole entry, looked up): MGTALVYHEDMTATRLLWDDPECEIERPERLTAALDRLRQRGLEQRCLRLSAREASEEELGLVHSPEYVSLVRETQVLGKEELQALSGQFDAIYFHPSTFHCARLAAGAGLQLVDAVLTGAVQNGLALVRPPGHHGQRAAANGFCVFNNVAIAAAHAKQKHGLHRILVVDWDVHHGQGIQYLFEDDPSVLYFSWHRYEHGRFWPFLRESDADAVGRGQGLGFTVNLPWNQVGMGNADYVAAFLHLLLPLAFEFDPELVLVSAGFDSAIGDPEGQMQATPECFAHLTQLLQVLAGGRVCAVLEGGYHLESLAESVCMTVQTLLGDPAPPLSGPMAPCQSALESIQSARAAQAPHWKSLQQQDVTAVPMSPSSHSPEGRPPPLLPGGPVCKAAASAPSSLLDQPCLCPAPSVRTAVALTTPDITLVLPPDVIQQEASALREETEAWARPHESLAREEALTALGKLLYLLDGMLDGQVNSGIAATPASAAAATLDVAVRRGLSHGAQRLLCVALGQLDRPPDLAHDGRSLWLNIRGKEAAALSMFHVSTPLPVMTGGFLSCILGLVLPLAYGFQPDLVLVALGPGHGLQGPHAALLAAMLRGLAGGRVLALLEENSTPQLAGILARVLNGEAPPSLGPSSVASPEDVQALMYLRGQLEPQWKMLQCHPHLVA
Chain of UniProt Q9UBN7 (Q9UBN7 whole entry, looked up): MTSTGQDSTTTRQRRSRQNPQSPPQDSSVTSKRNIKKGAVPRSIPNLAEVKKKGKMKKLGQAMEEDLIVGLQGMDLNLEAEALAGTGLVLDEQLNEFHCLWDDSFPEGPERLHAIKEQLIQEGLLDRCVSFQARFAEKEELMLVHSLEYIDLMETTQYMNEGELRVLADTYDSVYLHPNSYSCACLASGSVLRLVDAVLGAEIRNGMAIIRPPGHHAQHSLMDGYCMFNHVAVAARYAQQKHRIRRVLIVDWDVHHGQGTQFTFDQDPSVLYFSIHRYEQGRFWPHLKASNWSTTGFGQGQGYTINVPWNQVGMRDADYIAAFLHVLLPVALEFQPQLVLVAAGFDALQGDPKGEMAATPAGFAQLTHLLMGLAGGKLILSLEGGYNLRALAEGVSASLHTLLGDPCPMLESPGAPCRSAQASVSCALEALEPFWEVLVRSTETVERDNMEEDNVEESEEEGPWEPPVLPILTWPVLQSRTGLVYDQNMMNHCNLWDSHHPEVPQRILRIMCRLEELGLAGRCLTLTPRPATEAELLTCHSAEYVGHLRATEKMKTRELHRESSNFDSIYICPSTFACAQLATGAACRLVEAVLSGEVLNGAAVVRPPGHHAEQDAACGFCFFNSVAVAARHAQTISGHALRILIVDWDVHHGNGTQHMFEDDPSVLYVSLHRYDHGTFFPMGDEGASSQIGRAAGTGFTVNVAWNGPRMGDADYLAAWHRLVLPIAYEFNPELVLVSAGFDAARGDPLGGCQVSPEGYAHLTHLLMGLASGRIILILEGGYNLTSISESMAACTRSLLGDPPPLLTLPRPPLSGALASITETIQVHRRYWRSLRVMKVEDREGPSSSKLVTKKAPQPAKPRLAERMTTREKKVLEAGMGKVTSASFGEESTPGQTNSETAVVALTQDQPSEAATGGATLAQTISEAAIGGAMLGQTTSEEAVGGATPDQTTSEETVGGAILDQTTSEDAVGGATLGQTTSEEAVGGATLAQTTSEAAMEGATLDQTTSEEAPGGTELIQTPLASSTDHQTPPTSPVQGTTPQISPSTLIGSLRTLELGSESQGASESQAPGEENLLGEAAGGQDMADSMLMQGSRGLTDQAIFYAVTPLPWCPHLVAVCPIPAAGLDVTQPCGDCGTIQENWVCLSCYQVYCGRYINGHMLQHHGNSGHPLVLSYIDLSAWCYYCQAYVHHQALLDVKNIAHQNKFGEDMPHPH
Chain of UniProt Q86VQ1 (Q86VQ1 whole entry, looked up): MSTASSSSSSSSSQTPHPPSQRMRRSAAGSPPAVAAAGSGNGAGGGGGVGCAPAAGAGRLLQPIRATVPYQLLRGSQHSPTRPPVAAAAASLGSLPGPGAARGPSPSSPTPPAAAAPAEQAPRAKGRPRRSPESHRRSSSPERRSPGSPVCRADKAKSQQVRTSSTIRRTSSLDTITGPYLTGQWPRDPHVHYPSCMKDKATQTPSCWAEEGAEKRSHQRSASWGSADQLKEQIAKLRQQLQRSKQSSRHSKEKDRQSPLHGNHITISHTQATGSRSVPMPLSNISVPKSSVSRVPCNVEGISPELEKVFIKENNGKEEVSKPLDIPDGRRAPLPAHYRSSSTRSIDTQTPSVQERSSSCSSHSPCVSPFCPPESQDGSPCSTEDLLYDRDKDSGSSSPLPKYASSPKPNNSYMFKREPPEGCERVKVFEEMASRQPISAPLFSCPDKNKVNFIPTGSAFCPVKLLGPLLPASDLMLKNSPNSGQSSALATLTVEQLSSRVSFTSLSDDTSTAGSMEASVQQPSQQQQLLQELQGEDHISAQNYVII
Chain of UniProt Q8N4A0 (Q8N4A0 whole entry, looked up): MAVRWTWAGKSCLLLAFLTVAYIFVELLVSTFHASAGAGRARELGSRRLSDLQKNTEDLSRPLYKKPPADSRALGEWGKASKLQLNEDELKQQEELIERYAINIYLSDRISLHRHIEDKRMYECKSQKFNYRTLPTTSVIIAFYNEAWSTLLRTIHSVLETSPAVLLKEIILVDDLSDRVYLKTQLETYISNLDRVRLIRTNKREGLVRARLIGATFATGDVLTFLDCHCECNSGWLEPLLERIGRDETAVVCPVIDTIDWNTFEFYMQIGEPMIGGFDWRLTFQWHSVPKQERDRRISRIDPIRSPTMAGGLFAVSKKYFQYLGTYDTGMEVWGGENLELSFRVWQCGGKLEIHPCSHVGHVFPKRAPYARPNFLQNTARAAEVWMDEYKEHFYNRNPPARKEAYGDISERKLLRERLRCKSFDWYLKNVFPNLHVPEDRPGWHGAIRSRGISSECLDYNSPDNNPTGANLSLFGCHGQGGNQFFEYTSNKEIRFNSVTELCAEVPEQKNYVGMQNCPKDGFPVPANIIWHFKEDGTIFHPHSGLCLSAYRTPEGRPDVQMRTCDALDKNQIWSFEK

log2 fold change, inactive:
FUBP3 (UniProt Q96I24) 0.167
FKBP3 (UniProt Q00688) 0.029
HDAC6 (UniProt Q9UBN7) -0.084
GALK1 isoform 2 (UniProt P51570) -0.015
IFRD2 isoform 2 (UniProt Q12894) 0.236
FKBP7 (UniProt Q9Y680) 0
HEATR3 (UniProt Q7Z4Q2) -0.073
FKBP4 (UniProt Q02790) 0.024
GABARAPL2 (UniProt P60520) -0.004
GIGYF2 (UniProt Q6Y7W6) -0.023
GSR (UniProt P00390) 0
GNAS (UniProt Q5JWF2) 0.005
HIST2H2BF isoform 2 (UniProt Q5QNW6) 0.012
HLTF (UniProt Q14527) 0.015
GALNT4 (UniProt Q8N4A0) 0.042
FBXO7 (UniProt Q9Y3I1) 0
GMEB1 (UniProt Q9Y692) 0.001
GLUD1 (UniProt P00367) -0.015
FANCI (UniProt Q9NVI1) -0.085
HDAC10 (UniProt Q969S8) -0.08
FUCA1 (UniProt P04066) -0.014
GUK1 isoform 2 (UniProt Q16774) 0.054
GOLGB1 isoform 2 (UniProt Q14789) -0.078
FANCD2 isoform 1 (UniProt Q9BXW9) -0.119
IDH3A (UniProt P50213) -0.024
GLCCI1 (UniProt Q86VQ1) -0.094
FMC1 (UniProt Q96HJ9) -0.012
GABPA (UniProt Q06546) -0.026
GEMIN5 (UniProt Q8TEQ6) -0.127
GLS (UniProt O94925) 0.009
HEXA (UniProt P06865) -0.036
GEMIN2 (UniProt O14893) -0.027
GNPAT (UniProt O15228) -0.028
HNRNPH2 (UniProt P55795) -0.103
HNRNPH1 (UniProt P31943) -0.116

compound: Cn1cc(-c2ccc3c(c2)CCN3C(=O)Cc2cccc(C(F)(F)F)c2)c2c(N)ncnc21; assay: as above
Method in brief: as §1

log2 fold change, inactive:
FUBP3 (UniProt Q96I24) -0.059
FKBP3 (UniProt Q00688) -0.006
HDAC6 (UniProt Q9UBN7) 0.055
GALK1 isoform 2 (UniProt P51570) 0.055
IFRD2 isoform 2 (UniProt Q12894) 0.07
FKBP7 (UniProt Q9Y680) 0.071
HEATR3 (UniProt Q7Z4Q2) -0.008
FKBP4 (UniProt Q02790) 0.033
GABARAPL2 (UniProt P60520) 0.046
GIGYF2 (UniProt Q6Y7W6) 0.054
GSR (UniProt P00390) 0.002
GNAS (UniProt Q5JWF2) 0.029
HIST2H2BF isoform 2 (UniProt Q5QNW6) -0.358
HLTF (UniProt Q14527) -0.035
GALNT4 (UniProt Q8N4A0) 0.079
FBXO7 (UniProt Q9Y3I1) 0.065
GMEB1 (UniProt Q9Y692) 0.019
GLUD1 (UniProt P00367) 0.173
FANCI (UniProt Q9NVI1) 0.075
HDAC10 (UniProt Q969S8) 0.071
FUCA1 (UniProt P04066) -0.054
GUK1 isoform 2 (UniProt Q16774) 0.058
GOLGB1 isoform 2 (UniProt Q14789) -0.077
FANCD2 isoform 1 (UniProt Q9BXW9) 0.126
IDH3A (UniProt P50213) 0.045
GLCCI1 (UniProt Q86VQ1) 0.03
FMC1 (UniProt Q96HJ9) -0.006
GABPA (UniProt Q06546) 0.048
GEMIN5 (UniProt Q8TEQ6) 0.006
GLS (UniProt O94925) -0.081
HEXA (UniProt P06865) -0.003
GEMIN2 (UniProt O14893) -0.039
GNPAT (UniProt O15228) 0.059
HNRNPH2 (UniProt P55795) -0.021
HNRNPH1 (UniProt P31943) 0.022
